# Assay results published in PubChem BioAssay (EPA / NIEHS).
# Results filed as inconclusive are left out. A structure can be active in one record and inactive in another. Active and inactive are the calls of the source. Rule for the calls: active = hit-call score of the fitted dose curve at least 0.9, where 1 is the maximum; inconclusive = response in the unintended direction; inactive = score below 0.9.
# Experiment: CCTE_Shafer_MEA_dev_bursting_electrodes_number: CCTE's Neural Network Formation Assay for Number of Bursting Electrodes, Shafer Lab (AID 2284043);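 for AC50: potency is for loss of bursting electrodes relative to DMSO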
# Procedure, shortened: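 Counted: electrodes with burst rate ≥1 per 2 min in each well. Cells: primary rat cortex, 1.5 x 10^5/well, on 16-electrode MEA wells. Exposure: DIV 0–12, compound renewed DIV 5 and 9. Recording days 5, 7, 9, 12; AUC vs DMSO baseline.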
Structure (SMILES),AC50,outcome
C[n+]1ccc(-c2cc[n+](C)cc2)cc1,1.18 µM (active),–
C/C(=C/C=C/[C@@H](C)C(=O)O)[C@H]1CN[C@H](C(=O)O)[C@H]1CC(=O)O,1.28 µM (active),inactive
NCCc1cc(O)c(O)cc1O,4.29 µM (active),–
CCOP(=S)(OCC)SCS(=O)C(C)(C)C (stereo not given),–,inactive
C[n+]1ccc(-c2ccccc2)cc1,4.7 µM (active),–
O=C(O)CNCP(=O)(O)O,–,inactive
Cn1nc(C(F)(F)F)c(CS(=O)(=O)C2=NOC(C)(C)C2)c1OC(F)F,87.5 µM (active),–
CCCCC(CC)COC(=O)c1cc(Br)c(Br)c(Br)c1Br (stereo not given),18.8 µM (active),–
CC1(C)C(C=C(Cl)c2ccc(Cl)cc2)C1C(=O)OC(C#N)c1ccc(F)c(Oc2ccccc2)c1 (stereo not given),12.9 µM (active),–
CCOP(=O)(Oc1cnc(C(C)(C)C)nc1)OC(C)C (stereo not given),–,inactive
CC1(C)[C@H](C=C(Cl)Cl)[C@H]1C(=O)OCc1c(F)c(F)cc(F)c1F,23.3 µM (active),–
CC(=O)[O-].CC(=O)[O-].O.O.O.[Pb+2],18.5 µM (active),–
CC1(C)C(C=C(Cl)Cl)C1C(=O)O[C@H](C#N)c1cccc(Oc2ccccc2)c1 (stereo not given in full),3.6 µM (active),–
CCOP(=O)(OCC)OC(Cl)C(Cl)(Cl)Cl (stereo not given),1.1 µM (active),–
CCOP(=O)(OCC)SCSC(C)(C)C,9.83 µM (active),–
CC1(C)[C@@H](C=C(Cl)Cl)[C@@H]1C(=O)O[C@@H](C#N)c1ccc(F)c(Oc2ccccc2)c1,15 µM (active),–
COP(=O)(OC)SCN1C(=O)c2ccccc2C1=O,–,inactive
CP(=O)(O)CC[C@H](N)C(=O)O,–,inactive
CC(=O)[O-].[Tl+],–,inactive
